Source: PubChem BioAssay
The entries come from a sample that favours hits as a whole.
Giardia FBPA inh: inhibitors of Giardia lamblia fructose-1,6-bisphosphate aldolase; purified Giardia FBPA; Potency, µM (top dose mostly 59.6 µM), actives largely listed as inhibitors; hit rate 0.71% among 290,000; AID 2451; further: nearly all actives have a fitted effect of over 55% in size
Target sequence (A8B2U2 whole entry, looked up): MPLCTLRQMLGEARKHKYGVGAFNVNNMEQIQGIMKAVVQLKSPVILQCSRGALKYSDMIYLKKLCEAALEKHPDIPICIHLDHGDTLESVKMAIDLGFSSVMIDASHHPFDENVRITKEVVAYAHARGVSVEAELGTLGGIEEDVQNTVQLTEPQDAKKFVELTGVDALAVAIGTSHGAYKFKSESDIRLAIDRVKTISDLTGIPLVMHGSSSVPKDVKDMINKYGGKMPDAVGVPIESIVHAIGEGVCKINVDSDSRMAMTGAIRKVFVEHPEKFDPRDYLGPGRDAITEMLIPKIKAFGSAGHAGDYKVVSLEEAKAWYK
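40 nM FBPA preincubated 10 min at RT with compound (up to 57.5 uM final), then substrate plus GAPDH/TPI/NAD/arsenate coupling and diaphorase/resazurin added. Fluorescence read after 20 min at RT, 525/598 nm.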
Tb PYK inh: T. brucei pyruvate kinase inhibition; AID 624173; TbPYK enzyme, Kinase-Glo Plus ATP luminescence, 45 min; Potency, µM (top dose mostly 76.8 µM), most hits filed as inhibitors; hit rate 0.12% among 410,000; further: nearly all actives have a fitted effect of over 50% in size
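Assay buffer: 50 mM TEA pH 7.2, 100 mM KCl, 10 mM MgCl2, 0.05% BSA, 0.01% Tween-20. Pyruvate kinase from T. brucei plus substrate met compound, then ADP (130 uM final). Luminescence was read post 45 min RT.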
LmPK inhibitor: inhibitors of Leishmania mexicana pyruvate kinase; Q27686; purified LmPK, Kinase-Glo ATP luminescence, 1 h; Potency, µM (doses to about 57.5 µM), hits mostly inhibitors; hit rate 0.37% among 290,000
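qHTS format; LmPK 0.1 nM; substrates PEP 0.5 mM and ADP 0.1 mM. One-hour room-temperature incubation, then coupled luciferase luminescence; 0.5 nM enzyme wells mark activation.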
Shiga toxin inh: Shiga toxin inhibition | Vero cells, Shiga toxin protein synthesis inhibition reporter | inhibition, % at 38.7 µM | hit rate 9.2% among 290,000; in the data active means inhibition mostly above about 28%, no sharp cut-off; inactive means mostly below about 43%
Cycloheximide cs: affects cycloheximide protein synthesis inhibition readout, counter-screen | max response, % | hit rate 12% among 300,000 | cell reporter, cycloheximide protein synthesis inhibition counterscreen; in the data active means max response mostly above about 13%, no sharp cut-off; inactive means mostly below about 14%; further: read at 38.3 µM for the half of the compounds with a filed dose
Sm TGR block: blocks Schistosoma mansoni thioredoxin glutathione reductase | Q962Y6 | purified TGR, DTNB reduction, TNB absorbance 405 nm | Potency, µM (highest dose often 114 µM), actives largely listed as inhibitors | hit rate 3% among 360,000; further: nearly all actives have a fitted effect of over 60% in size
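First, TGR (20 nM dispensed) and NADPH were mixed with compound. Second, a 15 min room-temperature incubation followed. Third, further NADPH and then DTNB were added to start the reaction. Finally, TNB absorbance was monitored kinetically.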
Numbers stand for hits; [ ] = another dose, or the depositor's remark. Unless noted, the call rests on the fitted dose curve; in most records, active means well fitted curve in the direction sought with a large enough effect; inconclusive means small, poorly fitted or top-dose-only effect, or another doubt; inactive means no such curve, though single readings can be large; an effect the other way counts as inactive or inconclusive.

How did Cc1ccc(S(=O)(=O)N[C@H]2COC(=O)C/C=C\[C@@H](C)[C@H](NS(=O)(=O)c3ccc(C)cc3)COC(=O)C/C=C\[C@H]2C)cc1 do in these assays?
Giardia FBPA inh: inactive[12.9 µM]

What do the screens show for `O=c1[nH]c(=S)[nH]c(O)c1N=Nc1ccc(OC(F)F)cc1`?
Giardia FBPA inh: inactive; Tb PYK inh: inactive; LmPK inhibitor: inactive; Shiga toxin inh: inactive; Cycloheximide cs: inactive; Sm TGR block: inconclusive

What do the screens show for `O=C(N/N=C/c1cccc(Cl)c1)C1CCCC1`?
Tb PYK inh: inactive; LmPK inhibitor: inactive; Shiga toxin inh: 54.4; Cycloheximide cs: 35.2; Sm TGR block: inactive

Results for Clc1ccc(OCc2cc(-c3ccccc3)no2)cc1Cl ?
Giardia FBPA inh: inactive; Tb PYK inh: inactive; LmPK inhibitor: inactive; Shiga toxin inh: active; Cycloheximide cs: 45; Sm TGR block: inactive

What do the screens show for `CCOC(=O)c1[nH]c2ccc(F)cc2c1NC(=O)c1ccccc1C(=O)O`?
Giardia FBPA inh: inactive; Tb PYK inh: inactive; LmPK inhibitor: inactive; Shiga toxin inh: 96; Cycloheximide cs: 43; Sm TGR block: inactive

What do the screens show for `Oc1cccc(/C=N/Nc2nn3cnnc3c3ccccc23)c1`?
Giardia FBPA inh: inactive; Tb PYK inh: inactive; LmPK inhibitor: 14.1µM; Shiga toxin inh: inactive; Cycloheximide cs: inactive; Sm TGR block: inactive

What do the screens show for `O=C(NC(=S)NCCO)c1cn(-c2ccccc2)nc1-c1ccccc1`?
Giardia FBPA inh: inactive; Tb PYK inh: inactive; LmPK inhibitor: inactive; Shiga toxin inh: 49; Cycloheximide cs: inactive; Sm TGR block: inactive

How did O=C(c1ccccc1-c1nc(-c2ccc(Cl)cc2)no1)N1CCCC1 do in these assays?
Giardia FBPA inh: inactive; Tb PYK inh: inactive; LmPK inhibitor: inactive; Shiga toxin inh: 74.5; Cycloheximide cs: 45.1; Sm TGR block: inactive

Results for N#CCCn1cc(C=C(C#N)C#N)c(-c2ccc(Cl)cc2)n1 ?
Giardia FBPA inh: inactive; Tb PYK inh: inactive; LmPK inhibitor: inactive; Shiga toxin inh: inactive; Cycloheximide cs: inactive; Sm TGR block: 1.3µM

How did CC(=O)/C=C(\C)Nc1ccc(-c2cnc(-c3ccccc3)o2)cc1 do in these assays?
Giardia FBPA inh: inactive; Tb PYK inh: inactive; LmPK inhibitor: inactive; Shiga toxin inh: 130; Cycloheximide cs: 83; Sm TGR block: inactive

How did Cn1c(=NC(=O)C(C)(C)C)sc2cccc(F)c21 do in these assays?
Giardia FBPA inh: inactive; Tb PYK inh: inactive; LmPK inhibitor: inactive; Shiga toxin inh: 58; Cycloheximide cs: inactive; Sm TGR block: inactive

How did CCCCC(=O)Nc1cccc(NC(=O)c2ccc(Br)o2)c1 do in these assays?
Giardia FBPA inh: inactive; Tb PYK inh: inactive; LmPK inhibitor: inactive; Shiga toxin inh: inactive; Cycloheximide cs: inactive; Sm TGR block: inactive

How did O=S1(=O)N=C(N2CCOCC2)c2ccccc21 do in these assays?
Giardia FBPA inh: inactive; Tb PYK inh: inactive; LmPK inhibitor: inactive; Shiga toxin inh: inactive; Cycloheximide cs: inactive; Sm TGR block: inactive

Results for Cc1cc(NC(=O)c2ccc3c(c2)OCO3)ccc1NC(=O)c1ccco1 ?
Giardia FBPA inh: inactive; Tb PYK inh: inactive; LmPK inhibitor: 14µM; Shiga toxin inh: inactive; Cycloheximide cs: 14; Sm TGR block: inactive

What do the screens show for `O=C(NCCCSc1ccccc1)c1cccnc1`?
Tb PYK inh: inactive; LmPK inhibitor: inactive; Shiga toxin inh: inactive; Cycloheximide cs: inactive; Sm TGR block: inactive

What do the screens show for `CCOC(=O)c1sc2nc3c(cc2c1N)COC(C)(C)C3`?
Giardia FBPA inh: inactive; Tb PYK inh: inactive; LmPK inhibitor: inactive; Shiga toxin inh: 29; Cycloheximide cs: 38; Sm TGR block: inactive

Results for O=C1/C(=C/c2ccc(O)c(O)c2)SC(=S)N1Nc1ccccc1 ?
Giardia FBPA inh: inconclusive; Tb PYK inh: inactive; LmPK inhibitor: inactive; Shiga toxin inh: inactive; Cycloheximide cs: inactive; Sm TGR block: inactive

Results for Fc1ccc(-c2nnn(Cc3nc4ccccc4s3)n2)cc1 ?
Giardia FBPA inh: inactive; Tb PYK inh: inactive; LmPK inhibitor: inactive; Shiga toxin inh: inactive; Cycloheximide cs: 12; Sm TGR block: inactive

What do the screens show for `Clc1ccc(/C=N/Nc2nc(Cl)nc3ccccc23)cc1`?
Giardia FBPA inh: inactive; Tb PYK inh: inactive; LmPK inhibitor: inactive; Shiga toxin inh: inactive; Cycloheximide cs: inactive; Sm TGR block: inactive

How did Cc1csc(=Nc2ccccc2)n1CCCN1CCCC1=O do in these assays?
Giardia FBPA inh: inactive; Tb PYK inh: inactive; LmPK inhibitor: inactive; Shiga toxin inh: inactive; Cycloheximide cs: inactive; Sm TGR block: inactive

Results for COC(=O)C1CCN(C(=O)c2cc3ccccc3oc2=O)CC1 ?
Giardia FBPA inh: inactive; Tb PYK inh: inactive; LmPK inhibitor: inactive; Shiga toxin inh: 47.7; Cycloheximide cs: 32.7; Sm TGR block: inactive

Results for O=c1[nH]c2cc(Cl)ccc2c(O)c1-c1ccc(Oc2ccccc2)cc1 ?
Giardia FBPA inh: inactive

Results for CCCN(CC(=O)Nc1cc(Cl)ccc1Cl)C(=O)/C=C/c1ccco1 ?
Giardia FBPA inh: inactive; Tb PYK inh: inactive; LmPK inhibitor: inactive; Shiga toxin inh: 126; Cycloheximide cs: 55; Sm TGR block: inactive

Results for O=C(O)C(=O)Nc1cccc(C2=NN=N[N]2)c1 ?
Tb PYK inh: inactive

Results for O=C(O)c1cccc(Nc2ncnc3sccc23)c1 ?
Giardia FBPA inh: inactive; Tb PYK inh: inactive; LmPK inhibitor: inactive; Shiga toxin inh: inactive; Cycloheximide cs: 25; Sm TGR block: inactive

What do the screens show for `CC(=O)Nc1ccc(S(=O)(=O)Oc2ccc3c(c2)C(C)=CC(C)(C)N3)cc1`?
Giardia FBPA inh: inactive; LmPK inhibitor: inactive; Shiga toxin inh: inactive; Cycloheximide cs: 16.4; Sm TGR block: inactive

How did CC(/C=C/c1ccc2c(c1)OCO2)=N/NC(=O)c1ccncc1 do in these assays?
Giardia FBPA inh: inconclusive; Tb PYK inh: inactive; LmPK inhibitor: inactive; Shiga toxin inh: inactive; Cycloheximide cs: inactive; Sm TGR block: inactive

What do the screens show for `Cc1nc(CCNC(=O)CC2C(=O)NCCN2Cc2ccccc2F)sc1C` (stereo not drawn)?
Giardia FBPA inh: inactive; Tb PYK inh: inactive; LmPK inhibitor: inactive; Shiga toxin inh: inactive; Cycloheximide cs: inactive; Sm TGR block: inactive

Results for C/C(=C\c1ccc2c(c1)OCO2)C1Nc2cccc3cccc(c23)N1 ?
Tb PYK inh: inactive; Sm TGR block: 20µM

Results for COc1ccc(N2CCN(C(=O)C(CC(C)C)NS(=O)(=O)c3ccc4nc(C)sc4c3)CC2)cc1 (stereo not drawn) ?
Tb PYK inh: inactive; Sm TGR block: inactive

Results for O=C(CN1CCNCC1)NC1CCCCC1 ?
Tb PYK inh: inactive

How did O=C(NCCc1cccc(Cl)c1)c1ccc2c(c1)OCO2 do in these assays?
Giardia FBPA inh: inactive; Tb PYK inh: inactive; LmPK inhibitor: inactive; Shiga toxin inh: 56.4; Cycloheximide cs: 32.0; Sm TGR block: inactive

Results for Cc1ccc(-c2cc3nc(C)cc(C)n3n2)cc1 ?
Giardia FBPA inh: inactive; Tb PYK inh: inactive; LmPK inhibitor: inactive; Shiga toxin inh: 78; Cycloheximide cs: 38
